High-throughput results as filed in PubChem BioAssay.
Many of the other results were omitted from the sample, so hits are more common in it than they were.
Dicer processing: blocks human Dicer maturation of pre-miR-21; cat-ELCCA pre-miR-21 Dicer processing, chemiluminescence; hits give high values; AID 1347074; 47,000 compounds, 6% hits; z-score at 25 µM; in the data active means z-score above about 3, passing the limit was not always enough;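 further: plate controls were vehicle for no effect and no enzyme for full effect; higher signal means more uncleaved substrate so more Dicer inhibition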
Target sequence (Q9UPY3 whole entry, looked up): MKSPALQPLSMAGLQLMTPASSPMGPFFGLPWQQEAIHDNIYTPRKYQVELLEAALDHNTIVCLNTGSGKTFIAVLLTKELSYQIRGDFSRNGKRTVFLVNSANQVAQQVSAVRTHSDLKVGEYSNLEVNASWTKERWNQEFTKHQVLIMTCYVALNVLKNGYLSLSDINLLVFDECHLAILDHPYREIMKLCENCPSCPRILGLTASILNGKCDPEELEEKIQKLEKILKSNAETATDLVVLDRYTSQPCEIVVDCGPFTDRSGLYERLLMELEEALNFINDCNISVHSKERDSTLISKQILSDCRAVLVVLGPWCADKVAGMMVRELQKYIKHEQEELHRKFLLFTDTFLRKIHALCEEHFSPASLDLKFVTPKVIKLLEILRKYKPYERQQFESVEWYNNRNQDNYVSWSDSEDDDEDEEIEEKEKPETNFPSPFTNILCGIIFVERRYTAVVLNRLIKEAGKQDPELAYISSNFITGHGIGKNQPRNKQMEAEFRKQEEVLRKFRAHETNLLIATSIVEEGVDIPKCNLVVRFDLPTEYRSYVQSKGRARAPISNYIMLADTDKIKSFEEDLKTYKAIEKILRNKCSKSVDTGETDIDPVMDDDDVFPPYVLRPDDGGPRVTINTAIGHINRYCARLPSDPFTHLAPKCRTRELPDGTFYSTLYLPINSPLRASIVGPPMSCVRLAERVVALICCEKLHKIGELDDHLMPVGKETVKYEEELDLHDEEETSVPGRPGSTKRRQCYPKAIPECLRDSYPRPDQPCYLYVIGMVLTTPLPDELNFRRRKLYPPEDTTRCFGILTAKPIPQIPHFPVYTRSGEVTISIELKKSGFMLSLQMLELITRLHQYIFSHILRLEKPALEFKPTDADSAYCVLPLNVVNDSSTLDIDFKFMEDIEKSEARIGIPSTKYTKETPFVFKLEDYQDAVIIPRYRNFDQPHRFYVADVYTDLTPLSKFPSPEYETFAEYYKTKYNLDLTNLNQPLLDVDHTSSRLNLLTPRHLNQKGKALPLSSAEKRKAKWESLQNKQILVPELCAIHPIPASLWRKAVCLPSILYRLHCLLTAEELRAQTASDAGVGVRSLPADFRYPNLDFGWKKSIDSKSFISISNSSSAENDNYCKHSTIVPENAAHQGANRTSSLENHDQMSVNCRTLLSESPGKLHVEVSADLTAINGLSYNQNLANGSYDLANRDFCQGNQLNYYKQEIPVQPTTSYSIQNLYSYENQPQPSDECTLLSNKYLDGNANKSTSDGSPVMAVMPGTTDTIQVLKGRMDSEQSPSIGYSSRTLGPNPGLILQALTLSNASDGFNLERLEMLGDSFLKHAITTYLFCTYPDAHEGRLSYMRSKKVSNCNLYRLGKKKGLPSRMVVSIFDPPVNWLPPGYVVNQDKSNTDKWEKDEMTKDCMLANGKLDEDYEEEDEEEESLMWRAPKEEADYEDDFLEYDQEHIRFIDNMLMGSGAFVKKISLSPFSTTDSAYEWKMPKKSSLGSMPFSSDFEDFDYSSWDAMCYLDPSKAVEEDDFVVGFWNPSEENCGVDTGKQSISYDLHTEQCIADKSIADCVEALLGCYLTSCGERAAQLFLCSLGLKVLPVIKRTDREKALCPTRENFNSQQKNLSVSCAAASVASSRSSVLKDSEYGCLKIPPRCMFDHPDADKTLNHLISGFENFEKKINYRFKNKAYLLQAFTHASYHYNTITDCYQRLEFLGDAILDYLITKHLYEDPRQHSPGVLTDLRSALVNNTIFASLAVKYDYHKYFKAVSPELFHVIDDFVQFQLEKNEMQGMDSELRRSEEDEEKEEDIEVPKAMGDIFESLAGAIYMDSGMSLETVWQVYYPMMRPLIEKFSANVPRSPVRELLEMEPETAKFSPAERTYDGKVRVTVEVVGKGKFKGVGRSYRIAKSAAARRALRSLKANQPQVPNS
Starred values were filed as active, the others as inactive.

SMILES	Dicer processing
CCCS(=O)(=O)c1c(C)c(C)n(Cc2cccc(Cl)c2)c1N	-1.47
Nc1nc2c(c(=O)[nH]1)C(c1cccc(Br)c1)CC(=O)N2 (configuration not stated)	0.8
C/C(=C1\N=C(c2ccccc2)OC1=O)N(C)C	0.93
CCOC(=O)C1=C(C)NC2=C(C(=O)CCC2)C1c1cc2c(cc1Cl)OCO2 (configuration not stated)	0.09
COC(=O)c1scc(N)c1C(=O)OC	0.23
O=C(NNc1c(Cl)cc(Cl)cc1Cl)NC(=O)c1c(F)cccc1F	-0.54
CSc1ccc(CN2CCN(S(=O)(=O)c3ccccc3)CC2)cc1	2.36
Nc1ccc(O)c2c1C(=O)c1c(N)ccc(O)c1C2=O	3.23*
COC(=O)c1cc(NS(=O)(=O)c2ccc(F)cc2)cc(C(=O)OC)c1	-0.05
C[C@H](Cc1ccc(O)c(O)c1)[C@@H](C)Cc1ccc(O)c(O)c1	0.3
O=c1oc(-c2ccccc2Br)nc2ccccc12	4.59*
COc1ccc(S(=O)(=O)Nc2ccc3oc(=O)sc3c2)cc1OC	3.44*
CCOC(=O)COc1ccc(C)c2c1CCC2	-0.08
Nc1nc(-c2cccnc2)nn1C(=O)c1cccs1	-0.07
CCOC(=O)CSc1nc(SCC(=O)OCC)c2c3c([nH]c2n1)CCCC3	2.71
CCOc1ccc(/C(O)=C2/C(=O)C(=O)N(CCCN(C)C)C23C(=O)N(C)c2ccccc23)cc1 (configuration not stated)	5.02*
CCCc1nn(C)cc1C(=O)NCC(=O)OCC	4.76*
CCSc1sc(CC)cc1C1C(C(=O)Nc2cccnc2)=C(C)NC2=C1C(=O)CC(C)(C)C2 (configuration not stated)	1.56
CCCNS(=O)(=O)c1ccc(C)c(-c2nnc3c4ccccc4c(C)nn23)c1	4.32*
CCOC(=O)c1ccc(Oc2nc(C)cc(OC)n2)cc1	-1.39
CCCc1ccc(S(=O)(=O)C[N+](=O)[O-])cc1	1.31
O=C(c1ccncc1)N1CCN(C(=O)c2cccs2)CC1	-1.42
CC(C)NC(=O)n1nccc1-c1ccc([N+](=O)[O-])cc1Cl	0.42
O=C1CC(Nc2ccccc2)C(=O)N1c1ccc(N2CCOCC2)cc1 (configuration not stated)	-0.25
CC(C)(C)OC(=O)NC(COCc1ccccc1)C(N)=O (configuration not stated)	-0.63
SMILES	Dicer processing
Cn1c(-c2ccc(Br)cc2)cnc1NCc1cccc(F)c1	2.51
CCOC(=O)c1cnn(-c2ccccc2)c1NC(=O)CN1CCOCC1	0.11
O=S(=O)(CCSc1cccs1)c1ccc(F)cc1	13.6
Cc1cc(NNC(=O)c2ccccc2Cl)nc2c1c(C)nn2C	-0.63
CC(=O)O/N=C(\N)c1ccc(F)cc1F	-0.17
CCOC(=O)/C(C#N)=C(\N=C(\N)c1cccc(C)c1)Nc1ccc(Cl)cc1	-0.11
CCOC(=O)C(NC(=O)c1ccccc1Cl)(Nc1cc(C)ccn1)C(F)(F)F (configuration not stated)	-0.24
O=C(CSc1nc2ccccc2nc1N1CCOCC1)N1CCN(c2ccccc2)CC1	2.78
O=C(NCC1CC1)Nc1sccc1-n1cccc1	-3.01
COc1cc(O)ccc1C1Nc2ccc(C)cc2-c2cc(C)nn21 (configuration not stated)	2.71
Cc1ccc(CC2CC(=O)N(c3ccncc3)C2=O)cc1 (configuration not stated)	-0.31
COc1cccc(C2C(C#N)=C3N=C(N)c4ccccc4N3C3=C2C(=O)CC(C)(C)C3)c1OC (configuration not stated)	0.02
CC(C)N(Cc1ccccc1)S(=O)(=O)c1ccc(CNC(=O)c2ccc(Cl)cc2)s1	-1.01
O=S(=O)(Nc1ccccc1N1CCOCC1)c1ccc(-c2ccccn2)s1	4.78*
CC(C)(C)C(=O)NC(=S)Nc1ccc(C(F)(F)F)cc1	1.4
O=C1CCC(=O)N1c1nccs1	3.23*
COc1ccc(C)c2c1C1CCC3(C)C(=O)CCC3C1CC2 (configuration not stated)	-0.85
COc1cc(S(=O)(=O)n2cnc(C)c2)ccc1F	-0.39
CCOC(=O)C(NC(=O)Nc1ccc(Cl)c(Cl)c1)(OCC(F)(F)F)C(F)(F)F (configuration not stated)	-0.44
O=C(CSC1=NCCS1)Nc1nc2ccccc2s1	-0.6
CCSCCOC(=O)C1=C(C)NC2=C(C(=O)CC(c3ccccc3)C2)C1c1ccccc1F (configuration not stated)	3.95*
COc1cc(C2NC(C(=O)O)CS2)ccc1OCc1ccccc1F (configuration not stated)	-0.95
COc1cc(S(=O)(=O)n2cc(C)nc2-c2ccccc2)c(OC)cc1Cl	1.26
O=C(O)CNc1n[nH]c(=O)[nH]c1=O	-0.93
CCSCCOC(=O)C1=C(C)NC2=C(C(=O)CC(C)(C)C2)C1c1ccsc1 (configuration not stated)	10.5
O=c1c(N2CCOCC2)nnc2sc3ccccc3n12	4.29*
O=C(COc1ccc2c(=O)c(Oc3ccccc3Cl)coc2c1)NC1CCCCC1	0.26
